Data from ChEMBL document CHEMBL4513216, “Probing the Open Global Health Chemical Diversity Library for Multistage-Active Starting Points for Next-Generation Antimalarials” (ACS Infect Dis, 2020).
The whole screen tested about 65,000 compounds, of which about 2,100 (3.2%) showed an effect of 50% or more. The median lay at about -52%. The full list was thinned out, with strong results kept by preference.

These molecules were tested on Plasmodium falciparum (assay: Screen against P. falciparum Asexual Blood Stage (ABS), at 5uM). Settings: tested at 5 uM.
Type: functional, Dd2
c1ccc(OC[C@H]2CCC[C@]23CN(Cc2nccs2)CCO3)nc1 was tested, and the INHIBITION was 6.16%. Cc1nc(CN2CCCC3(CCN(c4cccnc4)C3=O)C2)cs1 (stereo not drawn) showed an INHIBITION of -34.3%. NCC1[C@H]2CN(Cc3cccc(Cl)c3)C[C@@H]12 (stereo partly drawn) gave an INHIBITION of 83.8%. With O=C(c1ccc(Cn2ccccc2=O)o1)N1CCC2(CC1)OCCO2 the INHIBITION was 1.12%. CCn1ccnc1CN1CCCN(C(=O)Cc2ccc(C)s2)CC1 showed an INHIBITION of -75.1%. Cc1cccc(C)c1Nc1noc2c1CN(C(=O)c1ccn(C)n1)CC2 showed an INHIBITION of 86.6%. CCN1C[C@H]2[C@@H](C1)N(C(=O)Cc1ccsc1)CC[C@H]2OC showed an INHIBITION of -31.1%. FC(F)(F)c1cc(-c2cccs2)nc(N2CCN3CCCC3C2)n1 (stereo not drawn) was tested, and the INHIBITION was -47.6%. CN(C)Cc1cncc2c1CCN(Cc1cnn(C)c1)C2 was tested, and the INHIBITION was -86.8%. For CCn1nc(C)c(CN2CCNCC2)c1C, the INHIBITION was -86.35%. Work on Cc1cccc2cc(CN3CCCN4CCC[C@H]4C3)c(=O)[nH]c12 yielded an INHIBITION of -45.3%. Cn1cc(CN2C[C@H]3CCC[C@@H](CNc4ncccn4)[C@H]3C2)cn1 was tested, and the INHIBITION was -87.3%. Cn1cc(CN2CCC[C@]3(C[C@@H](Oc4ccccn4)CO3)C2)cn1 was tested, and the INHIBITION was -29.6%. Work on CC(C)c1noc(CN(Cc2cccnc2)C2CN3CCC2CC3)n1 (stereo not drawn) yielded an INHIBITION of -90.3%. For Cc1cc(N2CCC(NC(C)Cc3ccsc3)CC2)nc(C)n1 (stereo not drawn), the INHIBITION was 85.8%. CCC(CN1CCCC1)NC(=O)C1(c2cccc(F)c2)CC1 (stereo not drawn) showed an INHIBITION of 84.7%. For c1cnc(N2CCO[C@H]3CN(Cc4ccsc4)C[C@H]32)nc1, the INHIBITION was 35.9%. In the case of CC(C)CCN1C[C@@H]2C[C@H](C(=O)Nc3cccnc3)[C@H](C1)O2, the INHIBITION is reported as -112%. COc1cccc([C@@H]2CCN(Cc3[nH]nc(C)c3Cl)C[C@H]2O)c1 gave an INHIBITION of -12.4%. CN(C)C[C@H]1C[C@@H]2CN(Cc3ccoc3)C[C@@H]2O1 showed an INHIBITION of 20.7%. Cc1ccc(N2CCN(C)c3ncccc3C2)nn1 showed an INHIBITION of -27.9%. With C/C(=C\c1ccco1)CN(C)C(C)Cc1cc(C)ccn1 (stereo not drawn) the INHIBITION was -0.191%. Work on CN(C(=O)c1ccon1)[C@@H]1CCC[C@@H](Oc2ccccc2)[C@@H]1O yielded an INHIBITION of 79.8%. With CC(C)(C)c1cn(C[C@H]2CC3CCN2C[C@@H]3C(=O)N2CCOCC2)nn1 (stereo partly drawn) the INHIBITION was -111%. Molecule COCCNC(=O)[C@@]12CCO[C@@H]1CCN(Cc1cc(C)on1)C2 has an INHIBITION of -32%. Work on CS(=O)(=O)N1CCC(Nc2ccnc3ccc(Cl)cc23)CC1 yielded an INHIBITION of 88.6%. Work on CCCC(=O)N1CCC2(CC1)OCCO2 yielded an INHIBITION of -40.8%. With Cn1cc(CN2CCCC3(CCN(c4cccnc4)C3=O)C2)cn1 (stereo not drawn) the INHIBITION was -131%. CC(C)(C)n1cc(C2=CCN(CCNC(=O)c3ccccc3)CC2)cn1 was tested, and the INHIBITION was 19.4%. CC(C)Nc1cc(-c2c[nH]nc2C2CCN(C(=O)C3CCC3)C2)ccn1 (stereo not drawn) showed an INHIBITION of 83.7%. In the case of COc1ccc(C[C@H]2CNCC[C@@H]2OCC2CC2)cc1, the INHIBITION is reported as 82.2%. With c1ccc2c(c1)C(NC1CCCC1)CC21CCNCC1 (stereo not drawn) the INHIBITION was 75.7%. In the case of COc1cccc(CC(C)NC(=O)NC(C)C)c1 (stereo not drawn), the INHIBITION is reported as -64.2%. Work on COc1ccc(CN(Cc2ccccn2)Cc2cncn2C)cc1 yielded an INHIBITION of 70.1%. With O=C1CSC(c2ccccc2)c2c(n(C3CCOCC3)[nH]c2=O)N1 (stereo not drawn) the INHIBITION was -34.2%. For CCC(CNC1CCN(C(=O)N(C)C)CC1)Oc1ccccc1C (stereo not drawn), the INHIBITION was 73.2%. O=C(C1CC=CC1)N1CCC2(CC1)OCCO2 gave an INHIBITION of -69.1%. With CC(C)C[C@H](N)COc1cccc(F)c1Oc1ccccc1 the INHIBITION was 70.9%. CNc1cc(C)nc(NC2CCCN(C3Cc4ccccc4C3)C2)n1 (stereo not drawn) was tested, and the INHIBITION was 92.8%. With Cc1cccc(S(=O)(=O)NCC(C)N2CCN(C)CC2)c1Cl (stereo not drawn) the INHIBITION was 81.5%. Cc1cnc(N2CCCC3(CCCN(C)C3)C2)nc1 (stereo not drawn) was tested, and the INHIBITION was -9.73%. Work on CC(C)(C)c1nccc(C2(c3ccccc3Cl)CCNCC2)n1 yielded an INHIBITION of 76.1%. Cc1cc(C(=O)N[C@H]2COC[C@@H]2N2CCOCC2)c2ccc(F)cc2n1 showed an INHIBITION of -31.3%. In the case of COc1ccc(C)cc1CN1CCC(c2cc3ncccc3cn2)CC1, the INHIBITION is reported as 78.2%. OCCN1CCC2(CC1)CC(NCc1ccccn1)c1ccccc1O2 (stereo not drawn) showed an INHIBITION of 70.8%. CO[C@H]1CCN(Cc2ccccn2)[C@@H]2CN(Cc3ccco3)C[C@H]12 showed an INHIBITION of 67.7%. For Cn1cc(CN2CC[C@@H]3[C@@H]2CCN3C(=O)Cc2cccc(F)c2)cn1, the INHIBITION was -39.1%. Molecule CNS(=O)(=O)c1cccc(C(C)NCc2ccccc2OC)c1 (stereo not drawn) has an INHIBITION of 86.6%. Cc1cc2nc(-c3cn(C4CCNCC4)nn3)[nH]c2cc1C showed an INHIBITION of 87.5%. Molecule CC(C)N1CCC2(CC1)CC(NCc1ccccn1)c1ccccc1O2 (stereo not drawn) has an INHIBITION of 70.7%. In the case of CCNC(=O)C(C)NC(=O)c1cnc(-c2ccc(C)cc2C)s1 (stereo not drawn), the INHIBITION is reported as 71.5%. Molecule CN1CCN(c2ncccn2)CC12CCC(=O)N(CC1CC1)CC2 (stereo not drawn) has an INHIBITION of -74.4%. With CN1CCN(Cc2ccccc2CNC(=O)c2cc(Br)ccc2F)CC1 the INHIBITION was 77.5%. In the case of CC[C@H]1CN2CC[C@H]1C[C@@H]2CNC(=O)c1ccco1, the INHIBITION is reported as -29.4%. With Fc1cccc(CN2CCC3(CCN3c3ncccn3)C2)c1 (stereo not drawn) the INHIBITION was 27.1%. With CS(=O)(=O)c1ccc(-c2cc(O)cc(CCC3CCCCN3)c2)cc1 (stereo not drawn) the INHIBITION was 70.3%. For CC(C)NC(=O)[C@@H]1C[C@H]2NCC[C@H]2O1, the INHIBITION was -104%. In the case of COc1ccnc(N2C[C@H]3CC[C@@H](C2)N(CC2CC2)C3)n1, the INHIBITION is reported as 4.16%. For CCOc1ccc(-c2cc(CCN)ccc2OC)cc1, the INHIBITION was -58%. O=C1CC2(CCN(Cc3ccccn3)C2)CN1c1cccnc1 (stereo not drawn) gave an INHIBITION of -14.1%. In the case of Cc1ccc(C(C)NCc2cn(CCC(N)=O)c3ccccc23)cc1C (stereo not drawn), the INHIBITION is reported as 82.8%. Molecule O=C1OCCC1N1CCN(C(=O)Cc2c[nH]c3ccccc23)CC1 (stereo not drawn) has an INHIBITION of -131%. CCN1CCC2(CC1)CN(CCO)c1ccccc12 showed an INHIBITION of -30.2%. With CN(C)C(=O)CN1CCN(C(=O)Cc2csc(-c3ncccn3)n2)CC1 the INHIBITION was 6.7%. c1cnc(N2CC[C@@H]3CN(Cc4ccncc4)CCO[C@@H]3C2)nc1 gave an INHIBITION of -103%. CC(C)CN1CCCC2(CCN(c3ccc(C#N)cn3)C2)C1 (stereo not drawn) showed an INHIBITION of 9.73%. Cc1nccc([C@@H]2C[C@@H]3CCN(Cc4c(C)noc4C)C[C@H]3O2)n1 gave an INHIBITION of -6.6%. In the case of O=C1CC2(CCN(Cc3ccc(Cl)s3)C2)C(=O)N1 (stereo not drawn), the INHIBITION is reported as -155%.
